# Where a name gives a salt, the structure may show the parent alone.
# System: HeLa
# Assay: nuclear count per well, robust Z-score vs DMSO; higher = more cells (less toxicity)
# Conditions: 10 µM; 6 h
# 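Note: Hoechst-stained nuclei counted by automated confocal imaging of four fields per well in 384-well plates, with the robust Z-score based on the per-plate DMSO median and robust SD.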
row,Compound,nuclear count per well
1,CC1=C(/C=C/C(C)=C/C=C/C(C)=C\C(=O)O)C(C)(C)CCC1 [Isotretinoin],0.753
2,Cc1ccccc1C(=O)Nc1ccc(C(=O)N2CCCC(O)c3cc(Cl)ccc32)c(C)c1 (configuration not stated) [Tolvaptan],0.183
3,CC[C@]1(O)C[C@@H]2CN(CCc3c([nH]c4ccccc34)[C@@](C(=O)OC)(c3cc4c(cc3OC)N(C)[C@H]3[C@@](O)(C(=O)OC)[C@H](OC(C)=O)[C@]5(CC)C=CCN6CC[C@]43[C@@H]65)C2)C1 [Vinblastine],-2.14
4,Nc1cc(N2CCCCC2)nc(N)[n+]1OS(=O)(=O)[O-] [Minoxidil sulfate],-0.128
5,Cn1nnc2c(C(N)=O)ncn2c1=O [Temozolomide],0.207
6,N=C(N)NC(=O)Cc1c(Cl)cccc1Cl,0.22
7,COc1cc2nc(N3CCN(C(=O)C4COc5ccccc5O4)CC3)nc(N)c2cc1OC (configuration not stated) [Doxazosin Mesylate],0.467
8,Cc1[nH]cnc1CN1CCc2c(c3ccccc3n2C)C1=O,0.399
9,C[C@@H]1C[C@H]2[C@@H]3CCC4=CC(=O)C=C[C@]4(C)[C@@]3(Cl)[C@@H](O)C[C@]2(C)[C@@]1(OC(=O)c1ccco1)C(=O)CCl [Mometasone Furoate],0.429
10,COc1ccc2c(c1)c(CC(=O)O)c(C)n2C(=O)c1ccc(Cl)cc1 [Indomethacin],0.64
11,CC(C)NCC(O)c1cc(O)cc(O)c1 (configuration not stated) [Metaproterenol Hemisulfate (Orciprenaline)],-0.939
12,O=C(O)c1cc(=O)c2c(OCC(O)COc3cccc4oc(C(=O)O)cc(=O)c34)cccc2o1,-0.726

# — the supplement of paper PMC9844399
